# Screening results from PubChem.
# In the library only some 3.2% were active in any assay of this set; here they are far more common.
# VDR inh: Inhibitors of the vitamin D receptor (VDR): qHTS; VDR-SRC2-3 peptide fluorescence polarization, 2 h; Potency, µM, usual class: inhibitors; hit rate 0.93% among 400,000
#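 After 23 nl compound addition and a short centrifugation, plates sat for 2 hours at ambient temperature; polarization of fluorescence then indicated loss of VDR binding to peptide SRC2-3.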
# USP2a inh: qHTS Assay for Inhibitors of Ubiquitin-specific Protease USP2a Using CHOP2 as the Reporter. USP2 core, Ub-CHOP2 coupled fluorogenic reporter, 485/531. hit rate 0.01% among 330,000. AID 463254, 2010. Potency, µM (doses to about 38.3 µM), usual class: inhibitors. Ubiquitin carboxyl-terminal hydrolase 2 (Homo sapiens), O75604
#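 Cell-free coupled assay: 10nM USP2 core preincubated 30min RT with compound in Tris-HCl pH 8.0/CaCl2/CHAPS buffer, then 25nM Ub-CHOP2 and 25nM reporter substrate; fluorescence (Ex 485/Em 531) read after 60min RT, normalized to NEM inhibition, concentration-response curves fitted.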
# FBPA coupling cs: qHTS Assay for Inhibitors of Fructose-1,6-bisphosphate Aldolase from Giardia Lamblia: Coupling assay counterscreen; hit rate 0.67% among 290,000; activity change, negative = inhibition, % at 58.2 µM, hits read low; coupling enzyme system counterscreen, AmpLite Red fluorescence; in the data active = activity change below about -30%
#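 Counterscreen of the coupled detection system alone, without aldolase: glyceraldehyde-3-phosphate coupling enzymes plus AmpLite Red readout. Compounds at 57.5 uM final, 10 min RT preincubation, 20 min RT reaction, fluorescence 525/598 nm.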
# USP1 inh: Inhibitors of USP1/UAF1: Primary Screen | Potency, µM (titrated, usually from 57.1 µM), most hits filed as inhibitors | Ubiquitin carboxyl-terminal hydrolase 1 (Homo sapiens), O94782 | recombinant USP1/UAF1, Ub-Rhodamine cleavage fluorescence | hit rate 0.23% among 390,000; also: nearly all actives have a fitted effect of over 60% in size
#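 Step one: compound is pinned into 1nM USP1/UAF1 in HEPES pH 7.8 buffer with TCEP. Step two: 15 min room-temperature incubation. Step three: Ub-Rho (150nM final) starts cleavage, tracked by fluorescence over six one-minute reads.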
# GALK inh: qHTS Assay for Inhibitors of Human Galactokinase (GALK) | Purified GALK, Kinase-Glo residual ATP luminescence | hit rate 0.007% among 270,000 | P51570 | Potency, µM (top dose mostly 57.5 µM), most hits filed as inhibitors
#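 GALK at 5 nM final was combined with compound, 35 uM ATP and 100 uM galactose in HEPES pH8.0 with MgCl2 and DTT. The reaction ran one hour at room temperature before luminescent ATP detection.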
# PLK1 PBD block: qHTS for Inhibitors of PLK1-PDB (polo-like kinase 1 - polo-box domain): Primary Screen; Potency, µM, hits mostly inhibitors; AID 720504, 2013; hit rate 2.8% among 360,000; Serine/threonine-protein kinase PLK1 (Homo sapiens), P53350; Plk1 PBD binding of FITC phosphopeptide, fluorescence polarization; also: series mostly up to about 57 µM; nearly all actives have a fitted effect of over 65% in size
# Numbers stand for hits; . = inactive; ? = inconclusive; / = no result shown. Unless noted, calls follow the shape of the dose curve; as a rule, active = well fitted curve in the direction sought with a large enough effect; inconclusive = small, poorly fitted or top-dose-only effect, or another doubt; inactive = no such curve, though single readings can be large; an effect the other way counts as inactive or inconclusive.
SMILES,VDR inh,USP2a inh,FBPA coupling cs,USP1 inh,GALK inh,PLK1 PBD block
O=C(NC1CCN(Cc2ccccc2)CC1)C(NS(=O)(=O)c1cccc2nsnc12)c1ccccc1 (stereo unspecified),.,.,.,.,.,.
Cc1c(NC(=O)/C=C/c2cn(-c3ccccc3)nc2-c2ccc(F)cc2)c(=O)n(-c2ccccc2)n1C,?,.,/,.,.,11µM
CCOCCCNC(=O)NC(=O)CN1CCN(S(=O)(=O)c2ccc3c(c2)OCCO3)CC1,.,.,.,.,.,.
NS(=O)(=O)c1cccc(NC(=O)c2cccs2)c1,25µM,.,.,?,.,13µM
CC1(C)Cc2c(cnn2-c2ccccc2)C(NC(=O)CCc2ccncc2)C1 (stereo unspecified),.,.,.,.,.,.
Cc1cccc(N2C(=O)CC(Sc3nccc(C)n3)C2=O)c1 (stereo unspecified),.,.,.,.,.,.
O=C(O)c1ccccc1Nc1cc(Cl)c2nonc2c1[N+](=O)[O-],35µM,.,.,?,.,7.5µM
NC(=O)c1cc2ccccc2o/c1=N/NC(=O)c1cccs1,.,.,.,.,.,.
O=C(c1ccco1)n1nc(-c2ccccc2)nc1NCc1ccco1,?,.,.,.,.,30µM
Cc1cccc(C(=O)NNC(=O)c2ccccc2[N+](=O)[O-])c1,.,.,.,.,.,.
CCN(CC)c1ccc(/C=C2\C(=O)N(c3nnc(C)c(=O)[nH]3)N=C2C)cc1,16µM,.,.,.,.,?
O=[N+]([O-])c1ccc(COc2cccc(CNc3ccc(F)cc3)c2)cc1,.,.,.,.,.,.
Cc1ccc2[nH]c3c(c2c1)CN(C(=O)CN1CC(C)OC(C)C1)CC3 (stereo unspecified),.,.,-33,.,.,.
COc1ccc(/C=C2\SC(=S)N(NS(=O)(=O)c3ccc(C)cc3)C2=O)c(OC)c1,.,?,.,.,/,?
Cc1ccc(C)c(S(=O)(=O)Nc2cc(SCC(=O)O)c(O)c3ccccc23)c1,22µM,.,-53,?,.,1.5µM
CC(C)(C)c1nc2cc(Cl)c([N+](=O)[O-])cc2o1,79µM,.,.,.,.,27µM
O=C(CSc1nnnn1C1CCCCC1)N1CCOCC1,.,.,.,.,.,27µM
Cc1cc(OC(=O)c2c(C)cc(OC(=O)c3c(C)cc(O)cc3O)cc2O)cc(O)c1C(=O)O,?,/,/,.,/,29.9µM
Cc1nnc(NC(=O)CCS(=O)(=O)Cc2ccccc2)s1,.,.,.,.,.,?
CC1CCN(C(=O)c2ccc(N(C)S(C)(=O)=O)cc2)CC1,.,.,.,.,.,.
Cc1ccc2c(c1)N(C(=O)CCC(=O)NCc1cccs1)CC(C)O2 (stereo unspecified),.,/,/,.,/,/
COc1ccccc1OCC(=O)NCC1CCCN(C(=O)c2ccccc2SC)C1 (stereo unspecified),?,.,.,.,.,3.4µM
O=C(NCC1CCN(Cc2ccc(F)cc2)CC1)c1cc2ccc3cccnc3c2[nH]1,.,/,/,.,/,/
N#Cc1c(NC(=O)COC(=O)C2=COCCO2)sc2c1CCCC2,/,/,/,.,/,.
CCN(CC)c1ccc(NC(=O)Nc2ccc(C(C)=O)cc2)cc1,.,.,.,.,.,.
SMILES,VDR inh,USP2a inh,FBPA coupling cs,USP1 inh,GALK inh,PLK1 PBD block
Cc1cccc(C(=O)Nc2cccc(NC(=O)c3ccccc3)c2)c1,.,.,.,.,.,.
Cc1ccc(N2C(=O)SC(Cc3ccccc3)C2=O)cc1 (stereo unspecified),?,.,.,.,.,7.5µM
O=C(NN=c1c(=O)c2ccccc2c1=O)c1ccccc1,.,.,-43,32µM,.,.
Cc1ccc(SC(CC(=O)c2ccc(F)cc2)C(=O)O)cc1 (stereo unspecified),22µM,.,.,.,.,?
CN(Cc1ccco1)C(=O)CN1C(=O)NC2(CCCC2)C1=O,.,.,/,?,/,.
O=C(NCc1ccccn1)c1cc2ccccn2n1,.,.,.,.,.,.
O=C1/C(=C\c2ccc(-c3ccccc3[N+](=O)[O-])o2)C(c2ccccc2)=NN1c1ccccc1,.,.,.,.,.,3.4µM
Cc1cccc(N(CC(=O)Nc2ccc(F)cc2)S(C)(=O)=O)c1,.,.,.,.,.,.
O=C(/C=C/c1cc[n+](CC(=O)c2ccc3cccc4c3c2CC4)cc1)c1ccc2cccc3c2c1CC3,.,?,.,?,.,19µM
C=C1c2cccc(O)c2C(O)=C2C(=O)[C@]3(O)C(O)=C(C(N)=O)C(=O)[C@@H](N(C)C)[C@@H]3[C@@H](O)[C@H]12,.,.,.,?,.,?
COc1ccccc1CN1C(=O)C(=O)c2cccc(C)c21,.,/,/,.,/,/
